Out of some 5,500 compounds screened, about 2,000 (36%) were called active. About 18% were inconclusive and are not listed. Cut-off read from the data, not from the text of the source: active = normalized growth mostly below about 0.91 (no sharp cut-off); inconclusive = no clear call, values can overlap the other calls; inactive = mostly above about 0.92. The list shows a part of the results.
Experiment: chemical genetic growth profiling, strain panel (AID 1159580);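 note: tested at 20 µM; growth read once vehicle control cultures reached saturation at 30 °C; 1 = growth at the plate median or of vehicle wells; lower values mean less growth of the strain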
Settings: S. cerevisiae deletion strains, growth OD

Measured: normalized growth

CNCCc1c[nH]c2ccc(O)cc12
inactive: locus YAL040C, strain CLN3, hits give low values 1.01 | locus YCL061C, strain MRC1 (second series), hits give low values 1.01 | locus YDR150W, strain NUM1, hits give low values 0.994 | locus YDR363W, strain ESC2, hits give low values 1.01 | locus YER002W, strain NOP16, hits give low values 1.01 | locus YGR078C, strain PAC10, hits give low values 1.02 | locus YMR307W, strain GAS1, hits give low values 1 | locus YNL128W, strain TEP1, hits give low values 1 | locus YNL175C, strain NOP13, hits give low values 1.01 | locus YNL197C, strain WHI3, hits give low values 1.02 | locus YNL224C, strain SQS1, hits give low values 1.01 | locus YNL322C, strain KRE1, hits give low values 1.02 | locus YOR083W, strain WHI5 (second series), hits give low values 1.01 | locus YPL055C, strain LGE1, hits give low values 1.01 | locus YPL241C, strain CIN2, hits give low values 1

Source: PubChem BioAssay AID1159580 (chemical genetic matrix, 2015)
